# Inconclusive results are not listed. Where a call stands in place of a potency, no number is given. Active and inactive are the calls of the source. Calls come from the whole dose curve; as a rule, active = well fitted cell-killing curve with a large enough effect in the repeat runs; inconclusive = weak or mixed curves; inactive = flat fitted curve, though single readings scatter.
# Test: qHTS RealTime-Glo MT Cell Viability Assay in HepG2 cells - 24 hour (AID 1224867); note: nearly all actives have a fitted effect of over 50% in size
# Settings: RealTime-Glo luminescence; series mostly up to 76.8 µM
# From the text: U.S. Tox21 Program National Center for Advancing Translational Sciences [NCATS] NIH Chemical Genomics Center [NCGC] U.S. Environmental Protection Agency [EPA] National Institutes of Environmental Health Sciences [NIEHS] National Toxicology Program [NTP] U.S. Food and Drug Administration [FDA] Tox21 Assay Overview: Measure of cell viability is critical in the cell-base assay. Analysis of cell viability is necessary for the characterization of cell responses to cytotoxic drugs and environmental stress. A RealTime-Glo MT Cell Viability Assay to monitor cell viability in real time of continues cell culture during 40 hours of compound treatment was used to screen Tox21 10K library compounds in HepG2 cells. The RealTime-Glo MT Cell Viability Assay is a nonlytic, homogeneous, bioluminescent method to measure cell viability in real time using a simple, plate-based method. The assay involves adding NanoLuc luciferase and a cell-permeant prosubstrate to cells in culture. Viable cells reduce the proprietary prosubstrate to generate a substrate for NanoLuc luciferase. This substrate diffuses from cells into the surrounding culture medium, where it is rapidly used by the NanoLuc Enzyme to produce a luminescent signal. The signal correlates with the number of viable cells, making the assay well suited for cytotoxicity studies.
# Tox21 Assay Protocol Summary: The mixture of HepG2 cell suspension and reagents were dispensed at 600cells/6 ul/well in 1536-well tissue culture treated black solid bottom plates using a Multidrop dispenser. After the assay plates were incubated at a 37 C/5% CO2 incubator for 5 hours, 23 nL of compounds dissolved in DMSO, positive and negative controls was transferred to the assay plate by a pintool work station. The plates were incubated at 37 C for 40 hours. The luminescence intensity were measured at 0h, 8h, 16h, 24h, 32h and 40h time points using ViewLux plate reader during compound treatment.
# Potency is the fitted concentration of half-maximal effect.
row,Structure (SMILES),Potency
1,CCCCCCCCCCCCCCCC(=O)OC(C)C,inactive
2,CCCCCCCCCCO,inactive
3,COc1ccccc1OCC(O)CO (stereo not given),inactive
4,CC(C)(C#N)c1cc(Cn2cncn2)cc(C(C)(C)C#N)c1,inactive
5,CCCCCCO,inactive
6,CN(C)CCOC(=O)COc1ccc(Cl)cc1,inactive
7,O=C(O)CCCCCCCCC(=O)O,inactive
8,c1ccc2c(c1)Cc1ccccc1-2,inactive
9,NCCCCCCN,inactive
10,NCCN1CCNCC1,inactive
11,COc1ccc([N+](=O)[O-])cc1N,inactive
12,CN(C)c1ccc(Cc2ccc(N(C)C)cc2)cc1,inactive
13,CC(CCl)OP(=O)(OC(C)CCl)OC(C)CCl (stereo not given),inactive
14,CC(=O)Oc1ccc(C)cc1,inactive
15,CCNc1cccc(C)c1,inactive
16,CCOC(=O)c1ccc(N)cc1,inactive
17,O=C1c2ccccc2CCc2ccccc21,inactive
18,O=C(O)c1cc2ccccc2cc1O,inactive
19,c1ccc(Oc2ccccc2)cc1,inactive
20,CCOCC(=O)O,inactive

row,Structure (SMILES),Potency
1,CC(CCO)CC(C)(C)C (stereo not given),inactive
2,Cc1ccc(S(=O)(=O)N=C=O)cc1,inactive
3,COCCOC(=O)c1ccccc1C(=O)OCCOC,inactive
4,CCOCCOCCOCCO,inactive
5,N[C@H](Cc1c[nH]c2ccccc12)C(=O)O,inactive
6,CNC(=S)N(C)C,inactive
7,COc1ccc(C)cc1N,inactive
8,CCCCCC(=O)O,inactive
9,CC(=O)OCc1ccco1,inactive
10,COc1ccc(N)c(C)c1,inactive
11,C=CCCCCCCCCC(=O)O,inactive
12,CCCCCCCO,inactive
13,O=C(O)Cn1c(=O)n(Cc2ccc(Br)cc2F)c(=O)c2ccc(Cl)cc21,38.9 µM (active)
14,CC1(C)S[C@@H]2[C@H](NC(=O)COc3ccccc3)C(=O)N2[C@H]1C(=O)O,inactive
15,Cc1ccc([N+](=O)[O-])cc1S(=O)(=O)O,inactive
16,COC(=O)c1cccnc1,inactive
17,CC(O)CC(C)(C)O (stereo not given),inactive
18,O=c1[nH]cnc2[nH]ncc12,inactive
19,Clc1ccccn1,inactive
20,CCO[Si](CCCN)(OCC)OCC,inactive

# Source: PubChem BioAssay (Tox21)
